The text below walks through data of the supplement of paper PMC12645437, “Orthogonal IMiD-Degron Pairs Induce Selective Protein Degradation in Cells” (ACS Chemical Biology, 2025).

The assay addresses T1, CRBN, Q96SW2.
T1 chain: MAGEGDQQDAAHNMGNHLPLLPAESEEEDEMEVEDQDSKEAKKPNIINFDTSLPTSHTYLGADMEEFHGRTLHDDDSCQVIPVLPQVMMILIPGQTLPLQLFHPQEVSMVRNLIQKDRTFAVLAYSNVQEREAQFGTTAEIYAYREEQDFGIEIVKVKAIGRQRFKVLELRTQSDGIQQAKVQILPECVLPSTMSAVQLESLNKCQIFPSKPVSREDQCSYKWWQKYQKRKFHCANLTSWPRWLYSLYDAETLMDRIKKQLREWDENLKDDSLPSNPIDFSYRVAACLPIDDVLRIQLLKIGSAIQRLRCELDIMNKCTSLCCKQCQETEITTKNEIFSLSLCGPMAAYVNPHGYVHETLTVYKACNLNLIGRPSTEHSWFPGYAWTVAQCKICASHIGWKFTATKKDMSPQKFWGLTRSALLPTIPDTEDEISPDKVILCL
The experiment in a line: log2 fold change of degron read counts, EGFP-low vs EGFP+ sorted cells (limma voom), compound-induced degradation; higher = more compound-induced degradation of the degron-EGFP fusion; degrons are variants of IKZF1/3 zinc finger 2; compound dose not given here. The settings on record: Jurkat, 18 h.

Where [1] appears, read: compound: compound 19 (5-tert-butyl-thalidomide).
Where [2] appears, read: compound: compound 22 (5-morpholino-thalidomide).
Setting [3] is: compound: compound 33 (diphenyl IMiD analogue).

Over roughly 8,300 sequences, “log2 fold change of degron read counts, EGFP-low vs EGFP+ sorted cells (limma voom), compound-induced degradation” has its median near -1.1; the highest 2% begin near 3.2. The list comes from a sample in which the highest values are over-represented; it also holds similar and randomly drawn sequences.
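Note: pooled lentiviral library of zinc finger degron-EGFP fusions in mCherry-positive Jurkat cells, FACS-sorted after compound exposure, with degron abundance counted by next-generation sequencing.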

Regarding FTCPICGREFTQKGNLLRHIKL [46F_47T_49P_50I_52G_53R_54E_55F_67L_, Q9UKT9], the “log2 fold change of degron read counts” value was -1.73 under setting [1], -0.622 under setting [2], -0.517 under setting [3] and 0.583 (compound: thalidomide).
For the sequence FLCNQCGHMFTQKGNLLRHIKL [46F_47L_49N_50Q_52G_53H_54M_55F_67L_, Q9UKT9], the “log2 fold change of degron read counts” value reads like this: under setting [1], -2.55; under setting [2], -2.97; under setting [3], -3.4; (compound: thalidomide) -2.9.
On the same counts, the results for FKCEQCGAQFTQKGNLLRHIKL [46F_47K_49E_50Q_52G_53A_54Q_55F_67L_, Q9UKT9] are -2.76, -3.28, -3.17 and -2.41.
As for FSCPICGHEFTQKGNLLRHIKL [46F_47S_49P_50I_52G_53H_54E_55F_67L_, Q9UKT9], the “log2 fold change of degron read counts” value reads like this: under setting [1], -2.38; under setting [2], -3.52; under setting [3], -2.42; (compound: thalidomide) -2.6.
As for LICNQCGFPCTQKGNLLRHIKL [46L_47I_49N_50Q_52G_53F_54P_55C_67L_, Q9UKT9], the “log2 fold change of degron read counts” value runs as follows: under setting [1], -2.14; under setting [2], -2.53; under setting [3], -2.15; (compound: thalidomide) -1.65.
As to FMCNICGAWFTQKGNLLRHIKL [46F_47M_49N_50I_52G_53A_54W_55F_67L_, Q9UKT9], the “log2 fold change of degron read counts” value was -1.88 under setting [1], -2.01 under setting [2], -0.0323 under setting [3] and -1.08 (compound: thalidomide).
On to FQCEICGAEFTQKGNLLRHIKL [46F_47Q_49E_50I_52G_53A_54E_55F_67L_, Q9UKT9], for which the “log2 fold change of degron read counts” value under setting [1] stood at 1.15, the “log2 fold change of degron read counts” value under setting [2] stood at 1.54, the “log2 fold change of degron read counts” value under setting [3] was found to be 1.73 and the “log2 fold change of degron read counts” value (compound: thalidomide) turned out to be 3.53.
On the same counts, the results for FNCEICGAEFTQKGNLLRHIKL [46F_47N_49E_50I_52G_53A_54E_55F_67L_, Q9UKT9] are 1.62, -0.794, -0.586 and -0.166.
On the same counts, the results for FYCEICGAEFTQKGNLLRHIKL [46F_47Y_49E_50I_52G_53A_54E_55F_67L_, Q9UKT9] are 3.55, 3.26, 2.06 and 0.377.
On the same counts, the results for FACEICGAEFTQKGNLLRHIKL [46F_47A_49E_50I_52G_53A_54E_55F_67L_, Q9UKT9] are 2.52, 1.11, -1.05 and -0.214.
As for FRCEICGAEFTQKGNLLRHIKL [46F_47R_49E_50I_52G_53A_54E_55F_67L_, Q9UKT9], the “log2 fold change of degron read counts” value under setting [1] is -0.6, the “log2 fold change of degron read counts” value under setting [2] was -0.629, the “log2 fold change of degron read counts” value under setting [3] was 1.71 and the “log2 fold change of degron read counts” value (compound: thalidomide) came to 1.31.
Turning to FCCEICGAEFTQKGNLLRHIKL [46F_47C_49E_50I_52G_53A_54E_55F_67L_, Q9UKT9], the “log2 fold change of degron read counts” value was determined as 1.77 under setting [1], 1.26 under setting [2], 0.921 under setting [3] and 1.54 (compound: thalidomide).
On the same counts, the results for FTCDVCGATFTQKGNLLRHIKL [46F_47T_49D_50V_52G_53A_54T_55F_67L_, Q9UKT9] are -1.33, 0.301, 0.357 and 0.358.
The matching figures for FHCPICGRLFTQKGNLLRHIKL [46F_47H_49P_50I_52G_53R_54L_55F_67L_, Q9UKT9]: -0.285, -0.232, 0.531 and -0.155.
The matching figures for FGCEICGAAFTQKGNLLRHIKL [46F_47G_49E_50I_52G_53A_54A_55F_67L_, Q9UKT9]: 3.04, 2.59, 2.15 and 1.39.
As for FACEICGAAFTQKGNLLRHIKL [46F_47A_49E_50I_52G_53A_54A_55F_67L_, Q9UKT9], the “log2 fold change of degron read counts” value is, setting by setting: under setting [1], 3.9; under setting [2], 3.03; under setting [3], 1.11; (compound: thalidomide) 1.38.
The matching figures for FWCEICGAAFTQKGNLLRHIKL [46F_47W_49E_50I_52G_53A_54A_55F_67L_, Q9UKT9]: 3.77, 3.83, 2.67 and 1.57.
The matching figures for FDCEICGAAFTQKGNLLRHIKL [46F_47D_49E_50I_52G_53A_54A_55F_67L_, Q9UKT9]: 2.61, 0.418, 0.792 and 1.38.
The matching figures for FLCEICGAAFTQKGNLLRHIKL [46F_47L_49E_50I_52G_53A_54A_55F_67L_, Q9UKT9]: 2.02, 0.295, 1.47 and 1.59.
As for FRCEICGAAFTQKGNLLRHIKL [46F_47R_49E_50I_52G_53A_54A_55F_67L_, Q9UKT9], the “log2 fold change of degron read counts” value reads like this: under setting [1], 2.72; under setting [2], 2.37; under setting [3], 2.62; (compound: thalidomide) 2.49.
Take FFCEICGAAFTQKGNLLRHIKL [46F_47F_49E_50I_52G_53A_54A_55F_67L_, Q9UKT9]: the “log2 fold change of degron read counts” value by setting is: under setting [1], 3.55; under setting [2], 3.64; under setting [3], 2.55; (compound: thalidomide) 1.87.
The matching figures for FECEICGAAFTQKGNLLRHIKL [46F_47E_49E_50I_52G_53A_54A_55F_67L_, Q9UKT9]: 2.86, -0.833, 2.05 and 2.53.
Regarding FMCEICGAAFTQKGNLLRHIKL [46F_47M_49E_50I_52G_53A_54A_55F_67L_, Q9UKT9], the “log2 fold change of degron read counts” value by setting is: under setting [1], 2.64; under setting [2], 2.45; under setting [3], 3.19; (compound: thalidomide) 2.46.
On the same counts, the results for FHCEICGAAFTQKGNLLRHIKL [46F_47H_49E_50I_52G_53A_54A_55F_67L_, Q9UKT9] are 3.24, 3, 1.87 and 0.773.
The matching figures for FACPICGALFTQKGNLLRHIKL [46F_47A_49P_50I_52G_53A_54L_55F_67L_, Q9UKT9]: 1.68, -0.526, 0.427 and -0.353.
On the same counts, the results for FRCNICGAVFTQKGNLLRHIKL [46F_47R_49N_50I_52G_53A_54V_55F_67L_, Q9UKT9] are -1.72, -0.828, 0.967 and 0.628.
As to FKCEICGRAFTQKGNLLRHIKL [46F_47K_49E_50I_52G_53R_54A_55F_67L_, Q9UKT9], the “log2 fold change of degron read counts” value was -2.33 under setting [1], -3.03 under setting [2], -3.25 under setting [3] and -2.08 (compound: thalidomide).
On the same counts, the results for FTCDVCGADFTQKGNLLRHIKL [46F_47T_49D_50V_52G_53A_54D_55F_67L_, Q9UKT9] are -2.29, -1.84, -2.04 and -2.29.
